# This is a sample that favours compounds with a hit; in the whole collection about 1.9% have one here.
# HMGR II inh: blocks class II HMG-CoA reductase of Enterococcus faecalis | inhibition, % at 10 µM | purified E. faecalis HMGR, NADPH absorbance 340 nm kinetic | actives 0.41% (n = 190,000) | AID 1066;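 active means inhibition above a set limit, the median over all tested compounds plus 3 SD, cut at about 9.5% in these data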;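 further: enzyme runs in reverse so mevalonate oxidation gives rising NADPH absorbance; 0% = complete reaction with DMSO and 100% = background rate lacking mevalonate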
# p47phox inh: inhibitors of human p47phox binding | p47phox/p22phox peptide binding, fluorescence polarization, 2 h | inhibition, % at 24.7 µM | actives 0.53% (n = 220,000);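 active means inhibition above about 30%, limit read from the data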;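 further: 0% = p47phox with labelled peptide and 100% = labelled peptide alone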
# dFosB act: activators of mouse delta FosB homodimer. actives 0.99% (n = 340,000). purified delta FosB, TAMRA-CDK5 oligo fluorescence polarization; percent of positive-control signal above neutral wells. activation, % at 25 µM. P13346;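 active means mean activation above about 17%, with every replicate also reaching it, limit read from the data, passing the limit was not always enough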
# Target sequence (P13346 whole entry, looked up): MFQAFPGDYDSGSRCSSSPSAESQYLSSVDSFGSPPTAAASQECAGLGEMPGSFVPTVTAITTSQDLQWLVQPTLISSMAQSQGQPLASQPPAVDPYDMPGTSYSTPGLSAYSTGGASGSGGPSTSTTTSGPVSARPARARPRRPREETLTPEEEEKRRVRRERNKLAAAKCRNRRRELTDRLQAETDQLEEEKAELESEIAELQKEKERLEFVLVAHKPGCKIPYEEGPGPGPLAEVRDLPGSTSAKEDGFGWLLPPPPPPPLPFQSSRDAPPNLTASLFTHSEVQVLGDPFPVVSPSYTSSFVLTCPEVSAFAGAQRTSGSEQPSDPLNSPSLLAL
# 14-3-3 Bad PPI: disrupts binding of bovine 14-3-3 zeta to phospho-Bad peptide; P63103; TR-FRET 14-3-3zeta/Dy647-pBad peptide displacement, 1 h; inhibition, % at 21.7 µM; actives 0.71% (n = 220,000); AID 781;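 active means inhibition above about 70%, limit read from the data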;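 further: 0% = full 14-3-3 plus peptide FRET controls and 100% = background without 14-3-3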
# Target sequence (P63103 whole entry, looked up): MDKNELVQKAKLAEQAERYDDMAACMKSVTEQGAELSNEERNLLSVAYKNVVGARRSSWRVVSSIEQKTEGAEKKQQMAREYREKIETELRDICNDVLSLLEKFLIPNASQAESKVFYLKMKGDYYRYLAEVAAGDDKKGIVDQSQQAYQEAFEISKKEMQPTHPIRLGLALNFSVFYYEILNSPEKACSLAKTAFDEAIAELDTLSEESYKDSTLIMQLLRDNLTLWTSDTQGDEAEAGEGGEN
# Starred values were filed as active, the others as inactive; nt = no result shown; + = active, no number; [ ] = another dose, or the depositor's remark.
SMILES,HMGR II inh,p47phox inh,dFosB act,14-3-3 Bad PPI
NC1=NC[C@H](Cc2ccc(O)cc2)N1CCc1cccc2ccccc12,nt,63*,-5,4
O=C1CCCC2=C1C(c1ccccc1)CC(=O)N2c1ccc(F)cc1F (stereo not drawn),12*,-7,-2,-1
N#CCSc1nc2ccccc2c(=O)n1CCCC(=O)NCC1CCCO1 (stereo not drawn),-4,-7,-4,-15
CN(C)CCCN1C(=O)c2cccc3c([N+](=O)[O-])ccc(c23)C1=O,-1,10,19*,8
NCCCC[C@@H]1NC(=O)c2cc([N+](=O)[O-])cc(I)c2SC[C@@H](C(N)=O)NC(=O)[C@H](Cc2ccc(O)cc2)NC1=O,-3,-5,-4,72*[fluorescence artefact?]
Cc1cc2nc(C3CCCN(C(=S)Nc4ccccc4C)C3)[nH]c2cc1C (stereo not drawn),-5,-10,-2,-17
CCOC(=O)c1ccc(NC2c3ncccc3C(=O)N2Cc2ccc(F)cc2)cc1 (stereo not drawn),-7,2,-15,86*
CCn1c(=O)c(-[n+]2ccccc2)c(O)c2ccccc21,1,-1,7,72*
CC(C)=CCN1CCN(Cc2nc(C(C)C)cs2)CC1CCO (stereo not drawn),-1,3,-6,0
CC1CCCN(C(=O)COC(=O)/C=C/c2ccc(C(F)(F)F)cc2)C1 (stereo not drawn),nt,nt,-9,nt
CCC1CCCCN1C(=O)CCn1ccnc1 (stereo not drawn),15*,-7,-5,-22
Cc1cc(C)c2cc(CN(CCO)C(=O)Nc3ccc(Cl)cc3)c(=O)[nH]c2c1,3,-1,nt,11
Cc1ccc(/C=C2\SC(=S)N(CCC(=O)NNC(=O)c3ccc(O)cc3)C2=O)cc1,nt,nt,144*,nt
Cc1cccc(C2Nc3cccc4cccc(c34)N2)c1,nt,nt,13,nt
Nc1ccc2cc3[nH]c4cc(N)ccc4c3nc2c1,nt,nt,67*,nt
Cc1csc(NC(=O)CSc2nnc(-c3ccncc3)n2C)n1,-3,41*,-6,6
CCOc1ccc(N/C=C/C(=O)c2ccc(C)cc2)c([N+](=O)[O-])c1,-6,37*,0,-2
Cc1sc2cc3c(c(C(=O)c4ccccc4)[n+]2c1C)-c1cccc2cccc-3c12,-9,37*,nt,-22
COc1cc(Br)cc(CN2CCN(C/C=C/c3ccccc3)CC2)c1O,-4,-1,0,68
CCNS(=O)(=O)c1ccc(-c2ccc(-n3cnnn3)cc2)cc1,-4,-4,-6,6
CC(=O)Nc1ccc2nc(NC(=O)COc3ccccc3C)sc2c1,-2,-13,20*,0
CCN1C(=O)C(O)(C2COC(C)(C)CC2=O)c2ccccc21 (stereo not drawn),3,-18,-4,-11
COc1ccc(CC(=O)Oc2ccccc2[N+](=O)[O-])cc1,nt,nt,-1,nt
Cc1nc2ccc(NC3=NCCCCC3)cc2s1,-7,0,1,79*
CN(C)c1nc(Oc2ccc(=O)n(C)n2)nc(N2CCOCC2)n1,-3,-6,-2,9
SMILES,HMGR II inh,p47phox inh,dFosB act,14-3-3 Bad PPI
C/C(=N\NC(=O)c1[nH]c2c([N+](=O)[O-])cc(C)cc2c1-c1ccccc1)c1cccnc1,-7,35*,-6,25
CCC(=O)NC1=C(Cl)C(=O)C(NC(=O)CC)=C(Cl)C1=O,nt,50*,1,26
O=C(N=Nc1c(O)n(Cc2ccccc2)c2ccccc12)c1cc2ccccc2cc1O,-2,40*,-13,47
COc1cc(NCCCCCCCN)c2ncccc2c1,-4,34*,1,10
CCN(CC)S(=O)(=O)c1ccc2c(c1)c(=O)c(C(=O)N1CCN(c3ccccc3)CC1)cn2C,3,0,1,-3
Cc1cc(NC(=O)c2cc(-c3ccccn3)nc3c(Cl)cccc23)no1,nt,nt,15,nt
CN(C)c1ccc(-c2sc(Nc3ccccc3)n[n+]2-c2ccc(F)cc2)cc1,nt,nt,-2,nt
Cc1ccc(Nc2nc(NCCO)nc3c2cnn3C)cc1Cl,nt,nt,1,nt
Oc1cccc(Nc2c3ccccc3nc3ccccc23)c1,nt,nt,65*,nt
O=C(Nc1nccs1)C1CC=CCC1 (stereo not drawn),nt,nt,-5,nt
CCOc1ccc(CCNC(=O)c2nnn(CC(=O)Nc3ccc(OC)cc3)c2N)cc1OCC,nt,nt,7,nt
O=C(Nc1nnc(C2CCCCC2)s1)c1ccc(Br)s1,-9,-16,-1,-20
Cc1cccc(N2CCN(C(=O)c3nn(C)c4c3CS(=O)(=O)c3ccccc3-4)CC2)c1C,nt,nt,1,nt
CN1CCN(CC(C)(C)NS(=O)(=O)c2ccccc2)CC1,nt,nt,-1,nt
CC(=O)Nc1ccc(NC(=O)c2ccc(COc3ccc4c(C)cc(=O)oc4c3)cc2)cc1,-7,-26,nt,51
CCCn1c(C)cc(-c2csc(N)n2)c1C,-5,-12,-6,74*
O=C(COc1ccc(-n2cnnn2)cc1)Nc1cccc(Cl)c1Cl,nt,nt,15,nt
Nc1nc(-c2ccc(Cl)cc2)nn1C(=O)c1cccnc1,-4,-9,4,-8
Cc1cc(C)nc(SCCC(=O)Nc2ccccc2)n1,-1,88*,2,6
COc1ccc(CNC(=O)c2c(O)c3cccc4c3n(c2=O)CCC4)cc1,-1,-2,-3,8
C(=C/c1nccc2c1[nH]c1ccccc12)/c1ccc2c(c1)OCO2,-3,1,64*,-4
COc1oc(-c2ccc(Cl)cc2)nc1C(F)(F)F,21*,-3,-2,0
O=C(NC1C2CC3CC(C2)CC1C3)c1ccc2c(c1)OCO2 (stereo not drawn),nt,nt,2,nt
CC(C)CNC(=O)Cn1c(=O)c2c(ncn2CC(C)C)n(Cc2ccccc2)c1=O,0,-3,-3,90*
CC1CCCCC1NCC(=O)Nc1ccccc1-c1ccccc1 (stereo not drawn),1,-3,-8,71*
SMILES,HMGR II inh,p47phox inh,dFosB act,14-3-3 Bad PPI
O=C(O)COc1ccc(/C=N/NC(=O)c2ccc(-c3csc(Nc4ccc(Cl)cc4)n3)cc2)cc1,nt,-89,-11,94*
CCN(C(=O)Cc1ccccc1OC)c1nnc(-c2ccncc2)s1,-4,0,-16,79*
COc1cc(-c2[nH]ncc2CN(C)Cc2cc(C)[nH]n2)cc(OC)c1OC,0,36*,0,-5
C/C(=N\N=C1/NC(=O)C(C)S1)c1ccco1 (stereo not drawn),-6,0,2,-3
O=C(c1ccc(-n2cccc2)cc1)N1CCN(Cc2ccccc2)CC1,0,5,1,91*
Cc1noc(C)c1COc1ccc(C(=O)OCC(=O)N2c3ccccc3NC(=O)C2(C)C)cc1,-2,4,1,8
O=C(c1ccc(Cl)s1)N1CCN(c2ncccn2)CC1,nt,-2,0,-2
O=C(COC(=O)c1ccccn1)Nc1cccc(Cl)c1,1,36*,-2,-13
Cc1cccc(C(=O)Nc2ccnc(-c3ccncc3)n2)c1,-11,-9,-14,-28

# From PubChem
